# In PubChem BioAssay (NCATS):
# Values joined by “and” are separate entries in the source; they are usually repeats but may differ in a detail not shown here. Equal entries are not always repeated. Results filed as inconclusive are left out. Where a call stands in place of a potency, no number is given. Unmarked numbers belong to inactive results. Active and inactive are the calls of the source. Unless noted, the call rests on the fitted dose curve; in most records, active means well fitted curve in the direction sought with a large enough effect; inconclusive means small, poorly fitted or top-dose-only effect, or another doubt; inactive means no such curve, though single readings can be large; an effect the other way counts as inactive or inconclusive.
# Assays:
# [1] = molecular target: Cellular tumor antigen p53 (Homo sapiens) (UniProt P04637); assay: Primary qHTS for small molecule compounds that upregulate eGFP-tagged delta133p53alpha (in N-terminal) cells. (AID 2060322); details: NCI-H358 eGFP-delta133p53alpha fluorescence, 24 h; activation: active compounds read high; further: series mostly up to about 56 µM; nearly all actives have a fitted effect of over 75% in size
# Sequence of Cellular tumor antigen p53 (Homo sapiens) (P04637 whole entry, looked up): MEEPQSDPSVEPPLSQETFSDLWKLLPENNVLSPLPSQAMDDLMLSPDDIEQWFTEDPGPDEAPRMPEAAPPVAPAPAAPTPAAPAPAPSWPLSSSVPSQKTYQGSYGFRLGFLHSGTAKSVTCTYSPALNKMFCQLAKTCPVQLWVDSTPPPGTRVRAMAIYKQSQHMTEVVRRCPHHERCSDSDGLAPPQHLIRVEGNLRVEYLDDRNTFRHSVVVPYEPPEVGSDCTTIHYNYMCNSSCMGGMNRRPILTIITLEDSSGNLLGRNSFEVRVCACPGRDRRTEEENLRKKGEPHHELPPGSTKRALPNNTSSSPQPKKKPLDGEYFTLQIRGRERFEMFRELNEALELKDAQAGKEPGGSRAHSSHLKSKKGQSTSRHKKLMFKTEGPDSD
# Procedure, shortened: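 NCI-H358 cells pre-induced 24 h with 10 ng/ml doxycycline to express N-terminal eGFP-delta133p53alpha, then dosed 24 h at 37C without doxycycline; fixed, Hoechst-stained, GFP intensity by laser scanning cytometry, normalized to DMSO (0%) and 57.5 uM 5-azacytidine (100%).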
# [2] = molecular target: Cellular tumor antigen p53 (Homo sapiens) (UniProt P04637); assay: Primary qHTS for small molecule compounds that upregulate eGFP-tagged delta133p53alpha (in C-terminal) cells. (AID 2060324); further: potency means the concentration at half of the fitted maximal effect
# Procedure, shortened: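 NCI-H358 cells with doxycycline-inducible D133p53a-eGFP (C-terminal tag), pre-induced 24 h with 100 ng/ml doxycycline, plated 800/well in doxycycline-free medium and treated 24 h at 37 °C with compound titrations. Cells were then fixed and Hoechst-stained, and GFP intensity was read by laser scanning cytometry.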
# [3] = molecular target: Retinaldehyde dehydrogenase 3 (Homo sapiens) (UniProt P47895); assay: qHTS for Inhibitors of the Aldehyde Dehydrogenase Family (ALDH1A3) Confirmatory screens (AID 2061311); further: potency means the concentration at half of the fitted maximal effect; nearly all actives have a fitted effect of over 60% in size
# [4] = molecular target: Retinaldehyde dehydrogenase 3 (Homo sapiens) (UniProt P47895); assay: qHTS for Inhibitors of the Aldehyde Dehydrogenase Family (ALDH1A3) Validation screen (AID 2061312); further: nearly all actives have a fitted effect of over 45% in size
# [5] = BET inhibitor-based combinations targeting novel dependencies in MECOM-rearranged (r) AML: OCI-AML3 cell line (AID 2202232); details: Potency: OCI-AML3 viability; further: nearly all actives have a fitted effect of over 35% in size; further: potency means the concentration at half of the fitted maximal effect
# Procedure, shortened: (§1)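 Viability of cells (500 per well) is scored by luminescent CellTiter-Glo at 48 hr post-dosing. Eleven-point titrations are normalized to DMSO and empty controls and reduced to AUC values.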
# [6] = BET inhibitor-based combinations targeting novel dependencies in MECOM-rearranged (r) AML: MV-4-11 cell line (AID 2202233); further: nearly all actives have a fitted effect of over 45% in size; further: potency means the concentration at half of the fitted maximal effect
# Procedure, shortened: (§2)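 Using pin-tool transfer, drugs were added in 11 doses to cells (500/well), incubated 48 hr, and assessed with CellTiter-Glo. Z-AUC is a mean-centring transformation applied separately to each screened line.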
# [7] = BET inhibitor-based combinations targeting novel dependencies in MECOM-rearranged (r) AML: UCSD-AML1 cell line (AID 2202235); further: nearly all actives have a fitted effect of over 40% in size; further: potency means the concentration at half of the fitted maximal effect
# Procedure, shortened: as §2
# [8] = qHTS for Inhibitors of the Aldehyde Dehydrogenase Family (ALDH1A2, ALDH1A3, ALDH2, ALDH3A1) (AID 2061307); further: nearly all actives have a fitted effect of over 50% in size; on potency: test system not described further here; potency means the concentration at half of the fitted maximal effect
# [9] = molecular target: Retinal dehydrogenase 2 (Homo sapiens) (UniProt O94788); assay: qHTS for Inhibitors of the Aldehyde Dehydrogenase Family (ALDH1A2) Confirmation screens (AID 2061314); further: potency means the concentration at half of the fitted maximal effect; nearly all actives have a fitted effect of over 65% in size
# [10] = BET inhibitor-based combinations targeting novel dependencies in MECOM-rearranged (r) AML: SET-2 cell line (AID 2202231); details: SET-2 AML cells viability, CellTiter-Glo luminescence, 48 h; viability: active compounds read low, concentration not given here; further: nearly all actives have a fitted effect of over 35% in size; further: potency means the concentration at half of the fitted maximal effect
# Procedure, shortened: as §1
# [11] = BET inhibitor-based combinations targeting novel dependencies in MECOM-rearranged (r) AML: HNT-34 cell line (AID 2202234); further: nearly all actives have a fitted effect of over 35% in size
# Procedure, shortened: as §2
# [12] = BET inhibitor-based combinations targeting novel dependencies in MECOM-rearranged (r) AML: AML-191 cell line (AID 2202236; further: nearly all actives have a fitted effect of over 35% in size)
# Procedure, shortened: as §1
# [13] = BET inhibitor-based combinations targeting novel dependencies in MECOM-rearranged (r) AML: AML-194 cell line (AID 2202237; further: nearly all actives have a fitted effect of over 40% in size)
# Procedure, shortened: as §1
# [14] = molecular target: Aldehyde dehydrogenase, mitochondrial (Homo sapiens) (UniProt P05091); assay: qHTS for Inhibitors of the Aldehyde Dehydrogenase Family (ALDH2) Validation screens (AID 2061302; active means well fitted inhibition curve with a large enough effect; title and protocol of this record describe different tests; further: potency means the concentration at half of the fitted maximal effect)
# [15] = molecular target: Aldehyde dehydrogenase 1A1 (Homo sapiens) (UniProt P00352); assay: qHTS for Inhibitors of the Aldehyde Dehydrogenase Family (ALDH1A1) Confirmatory screens (AID 2061316); further: potency means the concentration at half of the fitted maximal effect; nearly all actives have a fitted effect of over 65% in size
compound,measurement,setting,value
N#C/C(=C\c1ccc(O)c(O)c1)C(=O)NCCCNC(=O)/C(C#N)=C/c1ccc(O)c(O)c1,activation,[1],-33.4%
same,Potency,[2],inactive
same,Potency,[3],2.83 µM (active)
CN1CCN(C2=Nc3ccccc3Oc3ccc(Cl)cc32)CC1,activation,[1],-10% and -16.8%
same,Potency,[2],inactive
same,Potency,[4],inactive
O=C1c2c(O)cc(O)cc2OC(c2ccc(O)c(O)c2)C1O (centres undefined),activation,[1],31.8% and -16.9%
same,Potency,[2],inactive
same,Potency,[4],inactive
same,Potency,[5],23.5 µM (active)
same,Potency,[6],18.6 µM (active)
same,outcome,[7],inactive
CCN(CC)C(C)CN1c2ccccc2Sc2ccccc21 (centres undefined),activation,[1],-8.47% and -0.322%
same,Potency,[2],inactive
same,Potency,[4],inactive
COc1cc(/C=C(\C#N)C(=O)c2ccc(O)c(O)c2)cc(I)c1O,activation,[1],0.259%
same,Potency,[2],16.9 µM (active)
same,Potency,[8],4 µM (active)
same,Potency,[3],8.96 µM (active)
same,Potency,[9],12.7 µM (active)
O=C1NC(=O)C(c2ccccc2[N+](=O)[O-])=C1Nc1ccc(O)c(Cl)c1,activation,[1],-20.1% and -30.9%
same,Potency,[2],inactive
same,Potency,[6],20.9 µM (active)
Cc1[nH]c(=O)c(C#N)cc1-c1ccc2nccn2c1,activation,[1],-19.2% and 47.5% and 13.7%
same,Potency,[2],30.1 µM (active)
same,viability,[10],118%
same,Potency,[5],inactive
same,Potency,[6],inactive
same,Potency,[11],inactive
same,Potency,[7],inactive
same,Potency,[12],inactive
same,Potency,[13],inactive
c1cc(CN2CCCCC2)cc(OCCCNc2nc3ccccc3s2)c1,activation,[1],20.9% and -10.6%
same,Potency,[14],inactive
CC1=C(/C=C/C(C)=C/C=C/C(C)=C\C(=O)O)C(C)(C)CCC1,activation,[1],-30.1%
same,Potency,[2],inactive
same,viability,[10],102%
same,Potency,[5],0.742 µM (active)
same,Potency,[7],inactive
same,Potency,[13],inactive
OCCN1CCN(CC/C=C2/c3ccccc3Sc3ccc(C(F)(F)F)cc32)CC1,activation,[1],-48.7%
same,Potency,[14],inactive
CO/N=C(\C(=O)N[C@@H]1C(=O)N2C(C(=O)O)=C(CSc3nc(=O)c(O)nn3C)CSC12)c1csc(N)n1 (some centres undefined),activation,[1],4.05%
same,Potency,[2],inactive
same,Potency,[4],inactive
NC(=O)C1=CN(C2OC(COP(=O)(O)OP(=O)(O)OC[C@H]3O[C@@H](n4cnc5c(N)ncnc54)[C@H](OP(=O)(O)O)[C@@H]3O)C(O)C2O)C=CC1 (some centres undefined),activation,[1],-2.48%
same,Potency,[2],inactive
same,Potency,[4],inactive
c1ccc(CN2CCC3(CCCc4ccccc43)CC2)cc1,activation,[1],-56.7%
same,Potency,[14],inactive
O=c1c(-c2ccc(O)cc2)coc2cc(OC3O[C@H](CO)[C@H](O)[C@H](O)[C@H]3O)cc(O)c12 (some centres undefined),activation,[1],21%
same,Potency,[14],44.7 µM (active)
CC(C)(C)c1cc(/C=C(\C#N)C(N)=S)cc(C(C)(C)C)c1O,activation,[1],0.225%
same,Potency,[14],inactive
OCc1ccc(-c2nn(Cc3ccccc3)c3ccccc23)o1,activation,[1],-12.3% and 3.48%
same,Potency,[2],inactive
same,Potency,[10],16.6 µM (active)
same,Potency,[5],23.5 µM (active)
same,Potency,[6],5.9 µM (active)
same,Potency,[7],20.9 µM (active)
CC1(C)NC(=O)N(c2ccc([N+](=O)[O-])c(C(F)(F)F)c2)C1=O,activation,[1],-8.47% and -2.88% and -17.8%
same,Potency,[2],inactive
same,Potency,[4],inactive
same,Potency,[5],inactive
same,Potency,[6],inactive
same,Potency,[11],inactive
same,Potency,[7],inactive
same,Potency,[12],inactive
same,Potency,[13],inactive
CCCCS(=N)(=O)CC[C@H](N)C(=O)O (some centres undefined),activation,[1],-3.27%
same,Potency,[2],inactive
same,Potency,[4],inactive
Clc1ccc2c(N3CCN(CCCN4CCN(c5ccnc6cc(Cl)ccc56)CC4)CC3)ccnc2c1,activation,[1],26.5%
same,Potency,[2],inactive
same,Potency,[8],inactive
same,viability,[10],76.4%
same,Potency,[5],inactive
same,Potency,[11],inactive
same,Potency,[7],inactive
same,Potency,[12],inactive
same,Potency,[13],inactive
NNCCc1ccccc1,activation,[1],11.9% and 3.32% and -5.28%
same,Potency,[2],inactive
same,Potency,[5],7.42 µM (active)
same,Potency,[6],inactive
same,Potency,[11],inactive
same,Potency,[7],inactive
same,Potency,[13],inactive
O=C(O)Cc1ccc(O)c(O)c1,activation,[1],10.9%
same,Potency,[2],inactive
same,Potency,[8],inactive
same,Potency,[15],14.2 µM (active)
O=C1NC(=O)/C(=C/c2ccc(-c3ccc(F)cc3O)o2)S1,activation,[1],-29.7%
same,Potency,[14],inactive
CCCCCCCC/C=C\CCCCCCCC(=O)NCc1ccc(O)c(OC)c1,activation,[1],-13% and -42.7%
same,Potency,[2],inactive
same,Potency,[4],inactive
CC1=C(/C=C/C(C)=C/C=C/C(C)=C/C(=O)O)C(C)(C)CCC1,activation,[1],11.9% and -12.6%
same,Potency,[2],inactive
same,viability,[10],106%
same,Potency,[5],7.42 µM (active)
same,Potency,[6],0.59 µM (active)
same,Potency,[7],inactive
same,Potency,[13],inactive
